Screens (PubChem BioAssay)
An excerpt weighted towards active compounds, which were near 10% of everything screened.
p97 inhibitor – inhibitors of human p97 ATPase, primary screen, biochemical; actives 0.42% (n = 220,000); AID 1481, 2009; inhibition, % at 8 µM; recombinant p97 ATPase, Kinase-Glo ATP luminescence, 3 h; in the data active means inhibition above about 15%;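 further: 0% = DMSO vehicle and 100% = wells lacking enzyme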
Target sequence (P55072 whole entry, looked up): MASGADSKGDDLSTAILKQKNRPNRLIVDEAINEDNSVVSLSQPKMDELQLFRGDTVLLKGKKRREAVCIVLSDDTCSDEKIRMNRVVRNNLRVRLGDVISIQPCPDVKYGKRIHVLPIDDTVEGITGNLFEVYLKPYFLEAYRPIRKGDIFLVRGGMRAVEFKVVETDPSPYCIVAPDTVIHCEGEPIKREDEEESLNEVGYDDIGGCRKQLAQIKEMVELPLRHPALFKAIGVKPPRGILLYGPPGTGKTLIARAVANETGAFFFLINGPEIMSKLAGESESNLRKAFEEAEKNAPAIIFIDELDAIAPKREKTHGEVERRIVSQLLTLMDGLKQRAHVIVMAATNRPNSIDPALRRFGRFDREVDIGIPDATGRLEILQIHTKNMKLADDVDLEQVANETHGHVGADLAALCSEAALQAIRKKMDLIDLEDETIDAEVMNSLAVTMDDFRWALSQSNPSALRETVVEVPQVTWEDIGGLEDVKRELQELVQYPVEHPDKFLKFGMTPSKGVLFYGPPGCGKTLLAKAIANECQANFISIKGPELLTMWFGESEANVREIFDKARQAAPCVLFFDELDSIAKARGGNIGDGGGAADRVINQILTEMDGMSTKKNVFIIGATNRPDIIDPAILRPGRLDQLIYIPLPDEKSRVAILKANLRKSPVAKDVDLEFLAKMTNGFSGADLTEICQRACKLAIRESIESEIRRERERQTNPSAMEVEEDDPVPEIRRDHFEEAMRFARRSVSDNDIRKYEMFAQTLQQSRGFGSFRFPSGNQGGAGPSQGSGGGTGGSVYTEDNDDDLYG
bCat KO growth – primary screen for growth suppressors in beta-catenin knockout HCT116 cells (colon tumor, human) | HCT116 beta-catenin knockout viability, CellTiter-Glo, 60 h; stronger effect = lower value | viability, % at 10 µM | actives 1.5% (n = 140,000);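 active means viability at or under a set limit, the compound median less 4 SD, cut at about 6% in these data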;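 further: 0% = Hyamine 1622 control at 20 µM and 100% = untreated cell control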
Insulin prom inh – inhibitors of insulin promoter-driven GFP, primary screen, imaging, TRM-6 cells (human fetal islet line), eGFP reporter, cell count; reporter expression induced with tamoxifen; inhibition, % at 2 µM; actives 0.9% (n = 130,000); AID 1273, 2008;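 active means inhibition above the mean plus 3 SD, with well images judged a real hit on visual review, cut at about 60% in these data, passing the limit was not always enough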
Lmaj promast – Leishmania major promastigote growth inhibition, primary screen; Leishmania major promastigotes, resazurin fluorescence viability; AID 1063, 2008; actives 9% (n = 200,000); inhibition, % at 10 µM; in the data active means inhibition above about 50%;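 further: promastigotes grown with compound for 44 hours at 28 °C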
PTEN del growth – growth suppression of PTEN-null HCT116, primary screen, cell-based, CellTiter-Glo. actives 1.2% (n = 140,000). HCT116 PTEN-null viability, 60 h; stronger effect = lower value. AID 827, 2007. viability, % at 10 µM;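 active means viability at or below a set limit, 4 SD under the median of all tested compounds, cut at about 3.7% in these data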;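 further: PTEN knockout HCT116 line with beta catenin targeted HCT116 as companion control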
ROMK primary – ROMK potassium channel modulators, primary screen, cell-based, thallium flux, MLSMR library | ATP-sensitive inward rectifier potassium channel 1 (Homo sapiens), P48048 | Tet-inducible ROMK, thallium flux fluorescence; actives lie on both sides | B-score at 10 µM | actives 2% (n = 130,000);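 active means signal ratio slope over the read window, or its plate-corrected B-score, at least 3 SD from the plate mean, either direction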;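 further: B-score of the F/F0 ratio slope over 7 to 12 s after thallium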
* hit, by the source's call; . = not tested or not shown.

SMILES	p97 inhibitor	bCat KO growth	Insulin prom inh	Lmaj promast	PTEN del growth	ROMK primary
COc1cnc(-c2ccccn2)nc1Sc1ccccc1Cl	-3	10	.	101*	13	.
Cc1occc1C(=O)Nc1c(F)c(F)c(F)c(F)c1F	-5	84	-27	3	83	-0.98
O=C(Nc1ccc(F)cc1)NC1(C(=O)NCc2ccc3c(c2)OCO3)CCCCC1	0	76	-148	91*	85	.
Cc1ccc(NNC(=O)Nc2ccc(Cl)cc2)nn1	6	.	.	.	.	-0.98
COc1ccc(/C=N/N2CCN(c3ccncc3S(=O)(=O)N3CCCCC3)CC2)cc1	-3	101	-13	36	105	.
Cc1cc(C)cc(N2C(=O)CC(Sc3ncn[nH]3)C2=O)c1 (stereo unspecified)	5	.	.	-4	.	0.1
COc1ccc(-c2cc(C(=O)Nc3ccc(S(=O)(=O)Nc4onc(C)c4C)cc3)c3ccccc3n2)cc1	4	.	.	.	.	.
COC(=O)C1=CN(C(C)C)C=C(C(=O)OC)C1c1cc(Br)c(OC)c(OC)c1	-4	80	-2	100*	73	.
CC(Oc1cccc(Cl)c1)C(=O)Nc1ccc([N+](=O)[O-])cn1 (stereo unspecified)	-5	92	3	61*	78	-1.2
Nc1ccc(S(=O)(=O)C(F)(F)F)cc1N	1	.	.	3	.	-0.014
O=C(NCc1ccc(Cl)cc1)C1CCN(S(=O)(=O)c2ccc(F)cc2)CC1	4	.	.	-3	.	0.002
C/C(=N\n1cnnc1)c1ccccc1	6	.	0	-2	.	.
COc1cc(-c2ccc(NC(=O)CN3CCCCC3)c(OC)c2)ccc1NC(=O)CN1CCCCC1	-4	.	-19	-3	.	-1.4
CCOC(=O)Cn1c(CN2CCN(C(c3ccccc3)c3ccccc3)CC2)nc2c1c(=O)n(C)c(=O)n2C	-7	79	.	53*	77	.
CC(C)(C)c1ccc(-c2nc3n(c(=O)c2C#N)CCS3)cc1	0	.	.	27	.	0.56
CCCn1c(N)c(NCCN2CCOCC2)c(=O)n(CC(=O)NCc2ccccc2)c1=O	4	.	-36	-4	.	0.28
COc1cc(/C=C/C(=O)NC(C)C)ccc1OCc1ccccc1	10	95	6	-2	100	.
Cc1cccc(Nc2ncnc3ccccc23)c1	-1	97	47	88*	98	-0.65
CCN(Cc1nc2ccccc2c(=O)[nH]1)Cc1cc(=O)oc2cc(OC)ccc12	-1	96	9	9	97	1.1
Cc1ccc(C(=O)NCCNc2ccc([N+](=O)[O-])cc2C(F)(F)F)cc1	1	72	.	81*	81	0.19
NC1=NC(c2ccc(Cl)cc2)C(C(=O)c2ccccc2)N1 (stereo unspecified)	2	.	.	.	.	-0.016
O=C(Nc1nccs1)c1cccc(N2C(=O)C3C4C=CC(C4)C3C2=O)c1 (stereo unspecified)	4	92	-59	51*	93	.
Cc1ccc(NC2=C(NC(=O)c3ccccc3)C(=O)c3ccccc3C2=O)cc1Cl	-6	5.7*	.	98*	5	.
CCCCNC(=O)CNC(=S)N(Cc1cc(OC)c(OC)c(OC)c1)C1CCCC1	-1	97	-4	2	90	1.4
COC(=O)[C@H](Cc1ccccc1)NC(=O)N1CCN(c2ccc(F)cc2)CC1	3	.	.	.	.	.
SMILES	p97 inhibitor	bCat KO growth	Insulin prom inh	Lmaj promast	PTEN del growth	ROMK primary
CC(C)C(NS(=O)(=O)c1cccc(C(F)(F)F)c1)C(=O)O (stereo unspecified)	3	.	.	.	.	.
O=C(Nc1ccc(F)cc1)NC1(C(=O)NCc2ccco2)CCCCC1	13	99	.	82*	98	0.19
NNc1nc(Nc2ccccc2)nc(Nc2ccccc2)n1	4	.	-75	100*	.	-1.8
COc1ccccc1NC(=O)CC1C(=O)NCCN1C(=O)Nc1ccc(Cl)c(Cl)c1 (stereo unspecified)	-8	59	-6	67*	39	.
COc1cccc(/C=C/C(=O)c2ccc[nH]2)c1	3	35	7	100*	32	1.2
CCc1cc(=O)oc2cc3occ(-c4ccc(OC)c(F)c4)c3cc12	-1	4.2*	-104	20	2.7*	.
Cc1noc2ncnc(N3CCCC3)c12	3	.	.	-5	.	0.94
CC(C)[C@H](NC(=O)NCCc1ccc(F)cc1)C(=O)O	5	11	.	-7	12	.
O=C1c2ccccc2C(=O)C12OC2c1ccc(Cl)cc1Cl (stereo unspecified)	5	2.6*	21	33	1.7*	.
COc1cccc(/C=C/C(=O)c2ccc(NS(=O)(=O)c3ccc(C)cc3)cc2)c1	-3	101	.	99*	95	.
COC(=O)CNC(=O)COC(=O)Cc1ccc(Cl)cc1	3	.	.	-5	.	0.27
COCCCNS(=O)(=O)c1ccc2[nH]c(=O)[nH]c2c1	5	.	.	.	.	.
COc1ccccc1C(=O)COC(=O)CNS(=O)(=O)c1ccc(C)cc1	0	.	.	0	.	-1.1
CCCCN1C[C@H](O)[C@@H](O)[C@H](O)[C@H]1CO	3	1.0*	39	-7	1.2*	0.047
CC(=O)Nc1cccc(-c2nc3ccccc3s2)c1	3	.	.	5	.	0.31
O=[N+]([O-])c1cccc(-c2nc(NCc3ccccc3)c3ccccc3n2)c1	8	69	-322	58*	85	-0.014
O=C(NC(=S)Nc1ccccc1N1CCOCC1)c1ccc(-c2ccccc2F)o1	2	.	.	.	.	.
O=C(COC(=O)c1cccc(NC(=O)c2ccco2)c1)c1ccc(Br)cc1	-2	94	.	99*	94	-0.011
CCCCC(c1nnnn1CC1CCCO1)N1CCN(c2cccc(C)c2C)CC1 (stereo unspecified)	-3	56	55	56*	65	.
Nc1c(C(=O)NCCN2CCOCC2)c2nc3ccccc3nc2n1CCc1ccccc1	4	43	.	70*	22	.
CN1CCN(C(=O)c2ccc(CN(c3ccccc3)S(=O)(=O)c3ccccc3)cc2)CC1	-4	.	.	3	.	0.078
O=C1C2C3C=CC(C4CC34)C2C(=O)N1/N=C/c1ccc([N+](=O)[O-])o1 (stereo unspecified)	5	.	-23	99*	.	.
CC1CCN(c2nc(CN3CCCCC3)nc3scc(-c4ccccc4)c23)CC1	2	22	-168	91*	18	.
O=C(NN1C(=O)c2ccccc2NC1c1cccnc1)c1ccccc1 (stereo unspecified)	1	.	-93	3	.	0.17
Cc1cc(C)c2c3c(sc2n1)C1(CCSCC1)C(C#N)=C(N)O3	-1	77	17	100*	80	.
COCCN(C(=O)C1CCCC1)c1c(N)n(Cc2ccccc2)c(=O)[nH]c1=O	0	.	.	2	.	0.46
